A selection: hits, their analogues and other compounds. The true share with any hit is near 6.5%.
IL-1B inflam inh = inhibitors of inflammasome signaling (IL-1 beta secretion) | THP-1 LPS/ATP IL-1B secretion, AlphaLISA, 16 h; hits give low values | activity change, % at 57.5 µM | hit rate 4.7% among 360,000 | AID 743279; in the data active = activity change below about -50%; inconclusive = mostly about -30% to -49%; also: % is scaled to controls: 0 for no effect and ±100 for the full control effect
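Secreted IL-1B measured by AlphaLISA bead assay after 16 h compound exposure of THP-1 cells; compounds (final up to 57.5 uM) added 1 h before LPS (250 ng/mL) and ATP (1.25 mM) stimulation; lower signal means less secretion.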
TGFb SMAD3 inh = TGF-b pathway inhibition; hit rate 1.2% among 410,000; HepG2 CAGA-GFP TGF-b/SMAD3 reporter, GFP fluorescence, 18 h; TGF-beta stimulated, 500 pg/mL final; Potency, µM (doses to about 46.1 µM), without a hit: at the top dose activity, negative = inhibition, usual class: inhibitors; AID 588855; also: potency is read from the fitted curve at half-maximal effect; % is scaled to controls: 0 for no effect and ±100 for the full control effect; nearly all actives have a fitted effect of over 65% in size
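HEPG2 CAGA-GFP reporter cells (1000/well, DMEM with 1% FBS) received compounds, then recombinant TGF-beta at 500 pg/mL final for 18 hours at 37 degrees C. Per-cell GFP summed per well was normalised to unstimulated and stimulated DMSO controls before curve fitting.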
HepG2 viability = HepG2 cytotoxicity, counter-screen for TGF-b inhibitors; HepG2 CAGA-GFP viability, ATP luminescence, 18 h; Potency, µM (titrated, usually from 46.1 µM), for the others: at the top dose activity change, negative = cytotoxicity, actives largely listed as cytotoxic; hit rate 0.76% among 410,000; AID 588856; also: potency is read from the fitted curve at half-maximal effect
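HepG2 CAGA-GFP cells (1000/well, DMEM with 1% FBS) received compound, then TGF-beta at 500 pg/mL final, and were incubated 18 hours at 37 degrees C. Viability was read by CellTiter-Glo luminescence. Media-only wells were set as complete cell-killing and DMSO as no toxicity.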
HT1080NT lethal = kills 2HG-producing HT-1080-NT fibrosarcoma cells; HT-1080-NT fibrosarcoma viability, CellTiter-Glo ATP luminescence, 48 h; Potency, µM (doses to about 46.1 µM), without a hit: at the highest dose activity, negative = less viability, hits mostly cytotoxic; hit rate 1.6% among 360,000;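 also: NT is the 2HG producing partner of a matched IDH1 knockdown line; potency is read from the fitted curve at half-maximal effect; 0% = DMSO-treated cells and -100% = media-only wells without cells; nearly all actives have a fitted effect of over 55% in size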
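HT-1080-NT; 750 cells/well; 5% FBS RPMI; 48 h compound, 37 degrees C; CellTiter-Glo luminescence; curve fitting and curve-class assignment.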
HT1080 IDH1KD tx = toxicity to HT-1080 IDH1 knockdown cells (counter line); hit rate 2% among 360,000; HT-1080 IDH1 knockdown viability, ATP luminescence, 48 h; Potency, µM (doses to about 46.1 µM), for inactives: at the highest dose activity, negative = toxicity, most hits filed as cytotoxic;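 also: potency is read from the fitted curve at half-maximal effect; 0% = DMSO wells and -100% = cell-free medium wells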
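Viability of IDH1-knockdown HT-1080 fibrosarcoma cells was assessed by CellTiter-Glo after 48 h at 37 °C with titrated compound; concentration-effect curves were classified by fit quality and response size.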
Giardia kill = Giardia lamblia killing. Giardia lamblia trophozoite viability. activity change, % at 7.66 µM, hits read low. hit rate 0.15% among 340,000. AID 540267; in the data active = activity change below about -80%; inconclusive = between about -30% and that limit;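 also: parasites exposed to compound for two days anaerobically before the ATP read; % is scaled to controls: 0 for no effect and ±100 for the full control effect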
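Giardia trophozoites, 100 cells per well, were exposed to compounds for 48 hrs at 37 deg C under anaerobic conditions; viability was then read as ATP content by bioluminescence after 15-30 min at room temperature.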
Starred values were filed as active, the others as inactive; ? = inconclusive; . = no result shown; [ ] = dose if it differs, or a comment. Unless noted, calls follow the shape of the dose curve; as a rule, active = well fitted curve in the direction sought with a large enough effect; inconclusive = small, poorly fitted or top-dose-only effect, or another doubt; inactive = no such curve, though single readings can be large; an effect the other way counts as inactive or inconclusive.

SMILES | IL-1B inflam inh | TGFb SMAD3 inh | HepG2 viability | HT1080NT lethal | HT1080 IDH1KD tx | Giardia kill
COCCCNC(=O)C[C@H]1C[C@H](C(=O)N2CCOCC2)[C@@]2(C)c3[nH]c4cc(-c5ccco5)ccc4c3CCN2C1=O | 10 | -21% | 1% | 5% | 2% | -4
Cc1cccc(CCN(CC(=O)NC2CCCCC2)C(=O)c2csnn2)c1 | 1 | -1% | 2% | 1% | -17% | 0
Cc1cc(/C=C2\SC(=Nc3ccccc3)NC2=O)c(C)n1-c1ccc(S(N)(=O)=O)cc1 | -13 | 13µM* | -51% | 7.3µM* | 5.2µM* | 1
Cc1cccc2nc(CSCc3ccco3)cn12 | 4 | ? | -17% | 10% | 11% | 0
O=[N+]([O-])c1cccc(/C=C/c2nc[nH]c2[N+](=O)[O-])c1 | -29 | 0% | -3% | 0% | 3% | -81*
CC(C)(C)CC(=O)NC(=S)NCCc1ccccc1 | 49 | -20% | -19% | ? | 10µM* | 10
OCCNc1nc(N2CCOCC2)nc(N2CCOCC2)n1 | -5 | -1% | -61% | 1% | 23% | 5
CN(C)C(CNc1ncnc2sc3c(c12)CCCCC3)c1ccco1 (stereo unspecified) | -51* | ? | 3% | -20% | -24% | 2
CCOC(=O)c1c(O)c2cc(Cl)ccc2n(CC)c1=O | . | -1% | -18% | 6% | 8% | 9
COc1ccc(Br)cc1C(=O)Nc1ccc(NC(=O)c2ccco2)cc1 | -1 | -21% | -17% | 11% | 8% | -1
CN(CC(=O)Nc1ccc(Cl)c(C(F)(F)F)c1)C(=O)c1ccc(N2CCOCC2)c([N+](=O)[O-])c1 | ? | ? | -24% | 23µM* | ? | 40
Oc1ccc(Br)cc1/C=N/NC(=S)NCCc1ccccc1 | -75* | ? | -185% | ? | ? | -13
Clc1nc(NCc2ccco2)c2ccccc2n1 | . | 1% | -14% | . | . | .
COc1cc(C(=O)N2CCN(c3cccc(C)c3C)CC2)cc(OC)c1OC | 106 | ? | -16% | 1.2µM* | 0.82µM* | 24
C/C(=N/Nc1ccnc2cc(Cl)ccc12)c1ccc(N)cc1 | -10 | ? | -47% | ? | ? | -13
COc1ccccc1NC(=O)COc1ccc(Br)cc1CO | 4 | -1% | -24% | -2% | -8% | -11
CCN(CC)c1ncnc2c1ncn2[C@H]1CN(Cc2ccco2)C[C@@H](CO)O1 | -16 | -1% | -4% | 19% | 9% | .
Cn1c(Oc2ccc(F)cc2F)c(C=O)c2ccccc21 | -88* | -20% | -19% | -11% | 12% | 20
COc1ccc(S(=O)(=O)N(CCCN2CCCC2=O)Cc2cc3cc(C)c(C)cc3[nH]c2=O)cc1 | -73* | -19% | 13% | 0% | 5% | -1
NC(c1csc(Nc2ccc(C(F)(F)F)cn2)n1)C1CCCCC1 (stereo unspecified) | -66* | ? | -87% | ? | 18µM* | .
CCCSC1=N/C(=C/c2ccsc2)C(=O)N1c1ccccc1 | 7 | 0% | -2% | 2% | 0% | 5
CC(C)CN1C(=O)CSCC1(C)C(=O)NC(C)C (stereo unspecified) | -68* | . | . | 4% | -5% | .
CN(C(=O)c1cccc(NC(=O)Cc2cccc(NC(=O)C3CCN(C(=O)C4CCCC4)CC3)c2)c1)C1CCC1 | 1 | ? | -4% | 5% | 5% | -11
Cc1[nH]c2ccc(F)cc2c1CCN(Cc1ccncc1)C(=S)Nc1ccccc1 | -70* | 12% | -35% | -28% | -19% | 0
CCc1cc(=O)oc2cc3occ(C)c3cc12 | -3 | -1% | -19% | 6% | 5% | -8
SMILES | IL-1B inflam inh | TGFb SMAD3 inh | HepG2 viability | HT1080NT lethal | HT1080 IDH1KD tx | Giardia kill
Cc1cccc(C(=O)NC(=S)N2CCN(C)CC2)c1 | 2 | -6% | -11% | 13µM* | 10µM* | 5
Cc1cc(C)c2c(CN3CCC(C)CC3)cc(=O)oc2c1 | 21 | 0% | -8% | 8% | 1% | -24
O=C(CN1C(=O)CC(c2ccccc2)Sc2ccccc21)NCC1CCCO1 (stereo unspecified) | 41 | -1% | -13% | 8% | 3% | -19
CCCC(=O)Nc1nnc(S(=O)(=O)N(C)c2ccccc2)s1 | . | -8% | 6% | . | . | .
Cc1ccc2nc(SC(C)C(=O)NC3CCCC3)[nH]c2c1 (stereo unspecified) | 22 | 17% | 19% | -16% | -21% | 0
COc1ccc(N2CCN(C(=O)CSc3nc4[nH]ncc4c(=O)n3-c3cccc4ccccc34)CC2)cc1 | -51* | -3% | -2% | -23% | -13% | -5
Cc1ccc(-c2nc(NCc3cccnc3)c3ccccc3n2)cc1 | -76* | 0% | -31% | 2% | -14% | -4
CN(C)c1ccc(/C=C/c2ccnc3cc(Cl)ccc23)cc1 | . | 35% | -9% | . | . | .
COc1ccc(CN2CSC(=S)N(Cc3ccccc3)C2)cc1 | -3 | 13µM* | 11µM* | -8% | -3% | 13
CCOC(=O)CSc1n[nH]c(NS(=O)(=O)c2ccccc2C(F)(F)F)n1 | -77* | -4% | -14% | -3% | 2% | 9
O=C(Cc1ccccc1)Nc1cccc([N+](=O)[O-])c1 | -15 | -9% | -14% | -3% | -2% | 9
CCn1cc(S(=O)(=O)CC(=O)NC2CCCCC2)c2ccccc21 | -17 | 0% | 7% | 9% | 7% | -7
CC(=O)c1cccc(NC(=O)C2Cc3c(-c4cccc(C(C)=O)c4)ccnc3O2)c1 (stereo unspecified) | 0 | -3% | -6% | -25% | -15% | .
COc1cc(Cl)c(NS(=O)(=O)c2ccc(-c3ccc(=O)[nH]n3)o2)c(OC)c1 | -10 | ? | 19% | -1% | -2% | 3
NC(=S)N/N=C/c1ccc(-c2cc(Cl)ccc2Cl)o1 | 52 | 10µM* | -40% | 3.2µM* | ? | -8

Assay outcomes from PubChem BioAssay.
